The record followed here is PMC7862700, “An all-to-all approach to the identification of sequence-specific readers for epigenetic DNA modifications on cytosine”.

Assay in all cases: DAPPL (digital affinity profiling via proximity ligation, sequencing); 10 mM Tris-HCl pH 7.5, 50 mM NaCl, 1 mM DTT, 4% glycerol, room temperature, 30 min; GST-TFs on glutathione beads, 16-mer random dsDNA library, 0.1% formaldehyde crosslink after washing; high values mean tight binding
What all share (details): protein: recombinant; tags: N-terminal GST; dsDNA, one strand shown

Assay [1] deals with T1, FLI1 (Homo sapiens, UniProt Q01543 1-452).
T1 sequence: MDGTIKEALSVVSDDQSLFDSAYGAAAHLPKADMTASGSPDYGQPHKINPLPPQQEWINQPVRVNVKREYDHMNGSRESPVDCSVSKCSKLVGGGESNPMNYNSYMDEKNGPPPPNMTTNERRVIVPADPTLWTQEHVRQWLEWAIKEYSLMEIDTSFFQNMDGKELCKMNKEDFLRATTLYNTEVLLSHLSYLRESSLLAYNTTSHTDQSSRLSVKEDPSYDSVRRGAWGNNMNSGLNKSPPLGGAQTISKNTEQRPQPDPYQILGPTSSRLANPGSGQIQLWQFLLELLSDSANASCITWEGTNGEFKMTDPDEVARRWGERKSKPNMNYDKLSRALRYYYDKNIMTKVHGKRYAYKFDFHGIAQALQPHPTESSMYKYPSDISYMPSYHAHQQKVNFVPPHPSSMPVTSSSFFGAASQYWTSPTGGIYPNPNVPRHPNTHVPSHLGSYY
The method, boiled down:
(§1)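 Binding signal is given per hexamer as its read frequency for a factor divided by its frequency in the tag-only sample. GST-fused human transcription factors were expressed in yeast, captured on glutathione beads, barcoded with DNA and pooled with that sample, then incubated with 200 nmole of a 16-mer random double-stranded DNA library in Tris/NaCl/DTT/glycerol buffer for 30 min at room temperature. The pools were then washed, crosslinked, proximity-ligated, amplified by PCR and sequenced on an Illumina NextSeq500.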

The target in assay [2] is T2, ELK1 (Homo sapiens, UniProt P19419 1-428).
T2 sequence: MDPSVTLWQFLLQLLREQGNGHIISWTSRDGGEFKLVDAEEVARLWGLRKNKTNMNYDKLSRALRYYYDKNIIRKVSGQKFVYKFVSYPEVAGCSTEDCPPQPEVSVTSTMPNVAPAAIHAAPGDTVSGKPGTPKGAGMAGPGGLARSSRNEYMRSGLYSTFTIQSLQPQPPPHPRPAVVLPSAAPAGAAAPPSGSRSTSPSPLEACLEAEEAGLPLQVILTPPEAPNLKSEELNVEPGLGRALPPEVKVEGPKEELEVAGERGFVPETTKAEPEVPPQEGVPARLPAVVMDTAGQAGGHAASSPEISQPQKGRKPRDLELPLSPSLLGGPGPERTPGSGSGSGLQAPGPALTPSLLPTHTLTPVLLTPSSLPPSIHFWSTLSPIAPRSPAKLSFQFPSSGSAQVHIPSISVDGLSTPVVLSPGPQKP
The method, boiled down:
as §1

In assay [3] the target is T3, GABPA (Homo sapiens, UniProt Q06546 1-454).
T3 sequence: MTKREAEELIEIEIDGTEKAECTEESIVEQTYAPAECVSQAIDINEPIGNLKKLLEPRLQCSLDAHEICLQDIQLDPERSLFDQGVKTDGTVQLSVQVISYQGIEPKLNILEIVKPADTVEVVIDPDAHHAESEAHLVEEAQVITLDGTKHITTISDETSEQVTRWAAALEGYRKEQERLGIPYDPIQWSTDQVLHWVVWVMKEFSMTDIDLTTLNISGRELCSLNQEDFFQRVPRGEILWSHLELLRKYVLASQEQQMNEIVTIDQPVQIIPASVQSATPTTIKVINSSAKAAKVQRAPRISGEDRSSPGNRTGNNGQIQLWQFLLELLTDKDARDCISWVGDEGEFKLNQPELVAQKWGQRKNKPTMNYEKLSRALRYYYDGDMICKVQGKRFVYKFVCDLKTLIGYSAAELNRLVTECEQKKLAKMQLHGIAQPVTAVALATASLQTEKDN
The method, boiled down: as §1

The target in assay [4] is T4, ERG (Homo sapiens, UniProt P11308 1-479).
T4 sequence: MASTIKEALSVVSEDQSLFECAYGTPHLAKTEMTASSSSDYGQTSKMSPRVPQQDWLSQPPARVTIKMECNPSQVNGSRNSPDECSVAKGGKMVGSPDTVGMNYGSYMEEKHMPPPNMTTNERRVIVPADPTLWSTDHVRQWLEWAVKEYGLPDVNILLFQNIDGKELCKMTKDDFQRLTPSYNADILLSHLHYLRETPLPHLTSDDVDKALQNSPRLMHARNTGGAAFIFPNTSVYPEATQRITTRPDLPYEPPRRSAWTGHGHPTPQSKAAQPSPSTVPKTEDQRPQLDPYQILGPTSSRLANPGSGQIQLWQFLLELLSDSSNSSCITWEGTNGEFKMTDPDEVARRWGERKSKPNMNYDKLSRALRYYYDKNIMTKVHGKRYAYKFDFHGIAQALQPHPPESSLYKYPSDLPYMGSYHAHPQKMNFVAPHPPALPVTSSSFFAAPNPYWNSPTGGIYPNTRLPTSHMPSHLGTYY
The method in brief: as §1

Assay [5] deals with ELF1 (Homo sapiens, UniProt P32519 1-619). The method, boiled down:
as §1

The target in assay [6] is T5, EHF (Homo sapiens, UniProt Q9NZC4 1-300).
T5 sequence: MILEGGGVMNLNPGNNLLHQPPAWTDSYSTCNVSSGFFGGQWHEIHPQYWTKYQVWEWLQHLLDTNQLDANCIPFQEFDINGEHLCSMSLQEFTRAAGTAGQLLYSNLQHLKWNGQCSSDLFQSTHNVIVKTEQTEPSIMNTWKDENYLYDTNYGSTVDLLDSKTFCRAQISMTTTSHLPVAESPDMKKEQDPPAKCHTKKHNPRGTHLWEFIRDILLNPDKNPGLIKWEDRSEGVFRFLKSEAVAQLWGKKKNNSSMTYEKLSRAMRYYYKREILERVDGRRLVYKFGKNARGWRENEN
The method in brief:
as §1

The target of assay [7] is SPI1 (Homo sapiens, UniProt P17947 1-270). The method in brief:
as §1

The target of assay [8] is SPIB (Homo sapiens, UniProt Q01892 1-262). The method, boiled down:
as §1

In assay [9] the target is T6, ELK3 (Homo sapiens, UniProt P41970 1-407).
T6 sequence: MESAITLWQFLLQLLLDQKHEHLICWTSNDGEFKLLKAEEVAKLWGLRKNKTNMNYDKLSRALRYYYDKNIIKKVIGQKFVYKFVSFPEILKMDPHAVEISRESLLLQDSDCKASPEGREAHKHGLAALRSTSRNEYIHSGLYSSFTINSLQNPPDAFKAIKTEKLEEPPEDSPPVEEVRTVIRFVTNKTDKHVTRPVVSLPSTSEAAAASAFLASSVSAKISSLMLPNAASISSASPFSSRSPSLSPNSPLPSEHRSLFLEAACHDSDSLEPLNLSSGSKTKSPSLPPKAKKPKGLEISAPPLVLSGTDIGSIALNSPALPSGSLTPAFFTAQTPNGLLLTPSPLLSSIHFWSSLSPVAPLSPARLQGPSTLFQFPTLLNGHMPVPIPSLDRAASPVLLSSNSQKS
The method in brief: as §1

Assay [10] concerns the target T7, FEV (Homo sapiens, UniProt Q99581 1-238).
T7 sequence: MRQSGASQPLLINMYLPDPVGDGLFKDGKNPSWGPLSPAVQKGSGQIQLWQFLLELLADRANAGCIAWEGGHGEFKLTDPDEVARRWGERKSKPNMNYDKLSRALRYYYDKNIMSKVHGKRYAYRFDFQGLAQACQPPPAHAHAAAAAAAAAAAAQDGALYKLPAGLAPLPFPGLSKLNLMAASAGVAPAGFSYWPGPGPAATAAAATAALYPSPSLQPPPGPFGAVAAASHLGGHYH
The method, boiled down: as §1

Assay [11] concerns the target ETV5 (Homo sapiens, UniProt P41161 1-510). The method, boiled down:
as §1

Assay [12] concerns the target T8, SPIC (Homo sapiens, UniProt Q8N5J4 1-248).
T8 sequence: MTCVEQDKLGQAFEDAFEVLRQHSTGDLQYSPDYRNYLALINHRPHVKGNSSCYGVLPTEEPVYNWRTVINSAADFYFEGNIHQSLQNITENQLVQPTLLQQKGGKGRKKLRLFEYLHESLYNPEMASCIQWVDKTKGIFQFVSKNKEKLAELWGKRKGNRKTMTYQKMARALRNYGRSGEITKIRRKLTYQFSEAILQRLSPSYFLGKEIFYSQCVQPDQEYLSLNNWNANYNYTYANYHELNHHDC
The method in brief: as §1

Assay [13] deals with ELF4 (Homo sapiens, UniProt Q99607 1-663). The method, boiled down: as §1
Assay [14] addresses T9, ELK4 (Homo sapiens, UniProt P28324-2 1-405).
T9 sequence: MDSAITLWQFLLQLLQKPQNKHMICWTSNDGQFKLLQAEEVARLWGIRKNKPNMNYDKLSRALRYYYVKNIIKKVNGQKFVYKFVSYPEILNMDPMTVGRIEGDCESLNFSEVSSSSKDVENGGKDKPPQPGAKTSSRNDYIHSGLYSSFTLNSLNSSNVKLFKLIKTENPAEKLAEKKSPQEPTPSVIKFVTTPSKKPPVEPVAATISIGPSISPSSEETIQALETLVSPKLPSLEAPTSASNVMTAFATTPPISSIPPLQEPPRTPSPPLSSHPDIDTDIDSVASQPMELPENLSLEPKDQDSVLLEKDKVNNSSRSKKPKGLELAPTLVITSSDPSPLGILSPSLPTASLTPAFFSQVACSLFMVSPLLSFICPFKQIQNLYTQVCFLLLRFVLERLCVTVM
The method in brief: as §1

Assay [15] has as its target T10, ETV2 (Homo sapiens, UniProt O00321 1-342).
T10 sequence: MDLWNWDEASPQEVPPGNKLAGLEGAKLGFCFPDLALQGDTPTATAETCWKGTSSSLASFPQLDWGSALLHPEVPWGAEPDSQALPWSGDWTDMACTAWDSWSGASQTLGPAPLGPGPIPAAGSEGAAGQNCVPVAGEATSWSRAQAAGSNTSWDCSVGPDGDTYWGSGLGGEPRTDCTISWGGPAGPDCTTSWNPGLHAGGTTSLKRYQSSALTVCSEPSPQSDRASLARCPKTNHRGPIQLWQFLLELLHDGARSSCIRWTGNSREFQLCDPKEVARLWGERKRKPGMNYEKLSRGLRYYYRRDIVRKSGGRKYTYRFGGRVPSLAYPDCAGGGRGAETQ
The method in brief: as §1

Assay [16] addresses T11, ELF3 (Homo sapiens, UniProt P78545 1-371).
T11 sequence: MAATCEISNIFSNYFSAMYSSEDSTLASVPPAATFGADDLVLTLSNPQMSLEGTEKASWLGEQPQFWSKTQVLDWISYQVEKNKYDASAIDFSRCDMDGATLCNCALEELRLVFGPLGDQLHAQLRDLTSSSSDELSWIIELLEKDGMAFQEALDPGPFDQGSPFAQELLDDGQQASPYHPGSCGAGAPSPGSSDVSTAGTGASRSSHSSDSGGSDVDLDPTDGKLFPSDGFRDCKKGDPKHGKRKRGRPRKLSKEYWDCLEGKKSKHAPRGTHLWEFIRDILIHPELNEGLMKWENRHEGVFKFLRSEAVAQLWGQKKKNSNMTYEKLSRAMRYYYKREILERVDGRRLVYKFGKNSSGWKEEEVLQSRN
The method in brief: as §1

The target in assay [17] is CRX (Homo sapiens, UniProt O43186 1-299). The method, boiled down:
as §1

In assay [18] the target is ETV1 (Homo sapiens, UniProt P50549 1-477). The method in brief: as §1
Chain of ETV1 (P50549 whole entry): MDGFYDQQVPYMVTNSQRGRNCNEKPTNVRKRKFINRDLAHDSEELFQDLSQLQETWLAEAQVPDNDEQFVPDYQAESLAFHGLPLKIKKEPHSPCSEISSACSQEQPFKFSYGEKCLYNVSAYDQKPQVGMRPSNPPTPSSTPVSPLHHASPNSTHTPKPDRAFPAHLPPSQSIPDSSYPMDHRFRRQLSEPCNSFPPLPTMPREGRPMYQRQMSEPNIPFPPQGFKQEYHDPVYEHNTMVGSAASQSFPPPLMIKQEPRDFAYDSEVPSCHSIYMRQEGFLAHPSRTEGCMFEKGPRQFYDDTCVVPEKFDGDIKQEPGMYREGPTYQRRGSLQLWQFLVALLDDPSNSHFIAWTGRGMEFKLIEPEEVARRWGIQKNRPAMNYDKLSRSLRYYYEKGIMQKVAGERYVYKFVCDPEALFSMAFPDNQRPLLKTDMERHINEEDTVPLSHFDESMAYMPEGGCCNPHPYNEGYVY

Chain of CRX (O43186 whole entry): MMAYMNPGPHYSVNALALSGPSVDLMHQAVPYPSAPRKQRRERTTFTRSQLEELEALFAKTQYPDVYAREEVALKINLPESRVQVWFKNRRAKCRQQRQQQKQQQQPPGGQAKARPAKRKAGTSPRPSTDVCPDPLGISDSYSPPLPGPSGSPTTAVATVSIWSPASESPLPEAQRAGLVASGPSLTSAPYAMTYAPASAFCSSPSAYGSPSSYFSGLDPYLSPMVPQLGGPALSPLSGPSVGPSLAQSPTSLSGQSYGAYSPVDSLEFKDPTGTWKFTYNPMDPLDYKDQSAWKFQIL
Chain of ELF1 (P32519 whole entry): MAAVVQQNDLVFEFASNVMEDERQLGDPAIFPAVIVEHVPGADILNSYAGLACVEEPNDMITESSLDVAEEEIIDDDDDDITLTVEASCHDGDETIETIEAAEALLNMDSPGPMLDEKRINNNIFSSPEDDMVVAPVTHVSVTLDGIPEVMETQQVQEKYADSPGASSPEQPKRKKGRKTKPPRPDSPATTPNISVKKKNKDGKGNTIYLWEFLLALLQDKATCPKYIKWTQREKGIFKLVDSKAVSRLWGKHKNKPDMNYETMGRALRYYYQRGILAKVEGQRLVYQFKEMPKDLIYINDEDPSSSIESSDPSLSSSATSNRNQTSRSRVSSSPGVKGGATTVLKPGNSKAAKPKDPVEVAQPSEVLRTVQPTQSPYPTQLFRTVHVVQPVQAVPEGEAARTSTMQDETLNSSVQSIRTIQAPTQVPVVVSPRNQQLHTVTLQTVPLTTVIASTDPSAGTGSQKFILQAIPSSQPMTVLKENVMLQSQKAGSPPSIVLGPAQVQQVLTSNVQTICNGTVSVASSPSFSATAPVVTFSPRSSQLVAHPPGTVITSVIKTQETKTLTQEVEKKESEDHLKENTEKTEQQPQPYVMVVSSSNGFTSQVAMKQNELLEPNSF
Chain of ELF4 (Q99607 whole entry): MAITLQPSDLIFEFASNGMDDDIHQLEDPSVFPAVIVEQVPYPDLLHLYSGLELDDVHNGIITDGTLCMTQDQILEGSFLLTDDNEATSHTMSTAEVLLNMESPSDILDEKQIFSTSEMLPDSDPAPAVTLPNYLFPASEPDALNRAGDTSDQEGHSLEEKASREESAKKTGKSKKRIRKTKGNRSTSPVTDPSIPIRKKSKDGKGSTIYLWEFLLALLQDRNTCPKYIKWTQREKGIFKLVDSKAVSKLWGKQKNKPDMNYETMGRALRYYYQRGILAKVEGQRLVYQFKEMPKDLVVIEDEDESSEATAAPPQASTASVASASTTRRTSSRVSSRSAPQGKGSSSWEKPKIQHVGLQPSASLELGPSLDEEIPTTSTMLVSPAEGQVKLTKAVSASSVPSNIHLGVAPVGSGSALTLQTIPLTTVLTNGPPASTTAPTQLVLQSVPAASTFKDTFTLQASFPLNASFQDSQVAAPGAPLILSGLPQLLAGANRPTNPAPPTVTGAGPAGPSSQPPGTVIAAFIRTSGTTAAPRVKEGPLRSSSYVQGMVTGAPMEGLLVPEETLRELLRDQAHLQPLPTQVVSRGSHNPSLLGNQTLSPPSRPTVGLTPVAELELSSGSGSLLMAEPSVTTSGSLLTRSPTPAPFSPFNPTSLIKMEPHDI
Chain of SPIB (Q01892 whole entry): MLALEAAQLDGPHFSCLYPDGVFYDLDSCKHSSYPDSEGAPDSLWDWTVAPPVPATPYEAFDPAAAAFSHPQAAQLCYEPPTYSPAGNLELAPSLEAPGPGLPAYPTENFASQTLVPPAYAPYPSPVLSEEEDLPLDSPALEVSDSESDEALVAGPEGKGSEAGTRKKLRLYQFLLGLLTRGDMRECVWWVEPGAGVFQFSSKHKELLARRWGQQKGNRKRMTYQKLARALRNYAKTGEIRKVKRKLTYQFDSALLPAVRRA
Chain of ETV5 (P41161 whole entry): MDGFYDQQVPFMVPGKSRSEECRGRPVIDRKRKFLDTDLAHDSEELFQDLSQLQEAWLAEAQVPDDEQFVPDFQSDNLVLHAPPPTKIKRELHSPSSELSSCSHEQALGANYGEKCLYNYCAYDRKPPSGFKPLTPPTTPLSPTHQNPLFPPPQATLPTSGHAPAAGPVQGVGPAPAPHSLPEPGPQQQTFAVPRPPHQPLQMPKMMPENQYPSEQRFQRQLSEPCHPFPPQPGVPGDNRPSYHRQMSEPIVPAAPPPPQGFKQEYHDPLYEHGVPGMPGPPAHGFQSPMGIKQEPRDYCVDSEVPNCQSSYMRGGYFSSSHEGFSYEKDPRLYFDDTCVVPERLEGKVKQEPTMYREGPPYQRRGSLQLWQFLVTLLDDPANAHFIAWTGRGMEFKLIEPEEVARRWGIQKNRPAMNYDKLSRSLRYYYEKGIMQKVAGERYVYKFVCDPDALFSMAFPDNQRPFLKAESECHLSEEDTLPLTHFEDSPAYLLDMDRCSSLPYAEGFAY

Take ACCCCG: the binding signal was 1.24 fold enrichment (6-mer frequency, TF over GST control) in assay [1]; 1.3 fold enrichment (6-mer frequency, TF over GST control) in assay [2]; 1.29 fold enrichment (6-mer frequency, TF over GST control) in assay [3]; 1.24 fold enrichment (6-mer frequency, TF over GST control) in assay [4]; 1.31 fold enrichment (6-mer frequency, TF over GST control) in assay [5]; 1.27 fold enrichment (6-mer frequency, TF over GST control) in assay [6]. In addition, the binding signal in assay [7] was 1.14 fold enrichment (6-mer frequency, TF over GST control); in [8] it was 1.3 fold enrichment (6-mer frequency, TF over GST control); in assay [9], 1.21 fold enrichment (6-mer frequency, TF over GST control); in [10], 1.25 fold enrichment (6-mer frequency, TF over GST control); in [11], 1.27 fold enrichment (6-mer frequency, TF over GST control); in [12], 1.38 fold enrichment (6-mer frequency, TF over GST control). For the same sequence, the binding signal in assay [13] was 1.33 fold enrichment (6-mer frequency, TF over GST control); in assay [14], 1.29 fold enrichment (6-mer frequency, TF over GST control); in [15], 1.21 fold enrichment (6-mer frequency, TF over GST control); in assay [16], 1.22 fold enrichment (6-mer frequency, TF over GST control); in assay [17], 1.02 fold enrichment (6-mer frequency, TF over GST control); in assay [18], 1.22 fold enrichment (6-mer frequency, TF over GST control).
